Pf Dd2 inh – P. falciparum Dd2 growth inhibition; 94,000 tested, 2.3% active; SYBR Green, 72 h; stronger effect = lower value; activity change, % at 10 µM; in the data active = activity change below about -80%; inconclusive = no clear call, values can overlap the other calls
C diff HTS – inhibitors of Clostridium difficile growth. AID 1259249. Clostridium difficile clinical isolate growth, OD600, 24 h; stronger effect = lower value. growth activity, negative = inhibition, % at 16 µg/mL (by protocol). 86,000 tested, 0.25% active;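 active = mean growth activity at or below -80% and every replicate also at or below -80%; inconclusive = mean at or below -80% but some replicate above -80%; inactive = mean growth activity above -80%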;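 also: 0% = DMSO wells and -100% = levofloxacin 16 µg/mL wells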
T cruzi growth-1 – T. cruzi proliferation inhibition; T. cruzi beta-gal in NIH3T3, GalScreen luminescence, 90 h; AID 624255; inhibition, % at 8.34 µM; 77,000 tested, 5.9% active;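 active = mean inhibition above about 93%, with at least 55% of replicates each passing it, limit read from the data, passing the limit was not always enough; inconclusive = only one of those two conditions holds; inactive = neither condition holds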
T cruzi growth-2 – blocks T. cruzi growth in NIH3T3 host cells; T. cruzi beta-gal in NIH3T3, GalScreen luminescence, 90 h; inhibition, % at 8.35 µM; 5,600 tested, 72% active; shares compounds with T cruzi growth-1;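 active = mean replicate inhibition above about 95% and at least 55% of replicates individually reaching it, limit read from the data; inconclusive = only one of the two criteria is met; inactive = neither criterion is met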
T cruzi growth-3 – Trypanosoma cruzi proliferation inhibition; 5,600 tested, 21% active; T. cruzi beta-gal in NIH3T3, GalScreen luminescence, 90 h; inhibition, % at 2.09 µM; AID 651740; shares compounds with T cruzi growth-1;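 active = mean inhibition above about 95%, with at least 55% of replicates also reaching it, limit read from the data; inconclusive = meets just one of the two conditions; inactive = meets neither condition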;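 also: plate controls were neutral control median for no effect and positive control median for full effect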
NIH3T3 tox – kills mouse NIH/3T3 fibroblasts. 5,600 tested, 14% active. shares compounds with T cruzi growth-1. NIH/3T3 viability, CellTiter-Glo ATP luminescence, 90 h. cytotoxicity (signal decrease), % at 8.35 µM;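 active = mean signal decrease across replicates above about 35% based on untreated-well scatter, with enough replicates individually passing, limit read from the data; inconclusive = no rule stated though some were filed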;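 also: 0% = median of neutral control wells and 100% = median of positive control wells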
3T3 cytotox 2 – cytotoxicity in mouse NIH/3T3 fibroblasts. shares compounds with T cruzi growth-1. NIH/3T3 viability, CellTiter-Glo ATP luminescence, 90 h. inhibition, % at 24.9 µM. 5,600 tested, 56% active. AID 651744;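 active = mean loss of cell viability signal at or above a set limit, and enough replicates individually reaching it; inconclusive = meets only the mean limit or only the replicate share; inactive = meets neither condition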;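 also: 0% = median of neutral control wells and 100% = median of positive control wells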
Active calls of the source: *; ? = inconclusive; . = not tested or not shown; ! = repeats disagree. Only some compounds are listed: those with a hit (about 6.8% of all), similar ones and a draw of the others.

SMILES	Pf Dd2 inh	C diff HTS	T cruzi growth-1	T cruzi growth-2	T cruzi growth-3	NIH3T3 tox	3T3 cytotox 2
C[C@@H]1CCCCO[C@@H](CN(C)CC2CCCCC2)[C@@H](C)CN([C@@H](C)CO)C(=O)c2cc(NC(=O)Nc3ccccc3)ccc2O1	-68.8	7.8	124.8*	104.5*	92.0	22.8	103.3*
O=C(C1CC1)N1CCCCN2[C@@H](CO)[C@H](c3ccc(C#CC4CC4)cc3)[C@@H]2C1	23.7	-3.2	103.2*	83.6	42.9	24.2	51.6*
C[C@H]1CN([C@@H](C)CO)C(=O)c2cc(NS(=O)(=O)c3ccc(Cl)cc3)ccc2O[C@@H]1CN(C)Cc1ccccc1	-1.1	1.3	36.2	.	.	.	.
C[C@H]1CN([C@@H](C)CO)C(=O)c2cc(NC(=O)C3CC3)ccc2O[C@H]1CN(C)C	-3.8	3.8	0.3	.	.	.	.
COc1ccccc1C#Cc1ccc([C@@H]2[C@@H](CO)N3CCCCN(C(=O)C4CCCC4)C[C@@H]23)cc1	13.1	13.5	116.5*	102.3*	98.3*	-19.2	104.6*
O=C(C1CCCC1)N1C[C@H]2[C@@H](c3ccccc31)[C@@H](CO)N2C(=O)Nc1cccc(F)c1	-8.9	6.4	-3.8	.	.	.	.
CC(C)C#Cc1ccc2c(c1)O[C@@H](CN(C)C(=O)c1cnccn1)[C@H](C)CN([C@@H](C)CO)S2(=O)=O	-12.6	-4.7	59.4	.	.	.	.
COc1ccc(NC(=O)N(C)C[C@H]2Oc3ccc(NS(=O)(=O)c4ccc(OC)cc4)cc3C(=O)N([C@@H](C)CO)C[C@H]2C)cc1	-2.6	0.7	-19.8	.	.	.	.
C[C@H]1CN([C@@H](C)CO)C(=O)c2c(c3ccccc3n2C)-c2ccccc2CO[C@@H]1CN(C)Cc1cccnc1	-14.6	-2.8	75.9	.	.	.	.
COc1cccc(S(=O)(=O)N2CCCCN3[C@H](C2)[C@@H](c2ccc(C#CC(C)C)cc2)[C@@H]3CO)c1	-15.7	13.1	81.5	.	.	.	.
Cc1noc(C)c1NC(=O)Nc1ccc2c(c1)C(=O)N([C@H](C)CO)C[C@@H](C)[C@H](CN(C)C(=O)Nc1cccc3ccccc13)O2	27.9	.	-116.3	.	.	.	.
CCS(=O)(=O)Nc1ccc2c(c1)C(=O)N(C)[C@@H]1CC[C@@H](CC(=O)N3CCCCC3)O[C@@H]1CO2	7.2	-13.5	-31.7	.	.	.	.
C[C@@H]1CN([C@H](C)CO)C(=O)c2cc(NC(=O)C3CCCCC3)ccc2O[C@@H](C)CCCCO[C@H]1CN(C)Cc1ccc(C(F)(F)F)cc1	?	0.9	?	100.7*	109.1*	11.3	49.4*
COc1ccc(NC(=O)Nc2cccc3c2O[C@@H](CN(C)S(=O)(=O)c2cccs2)[C@H](C)CN([C@@H](C)CO)C3=O)cc1	3.8	-1.8	26.1	.	.	.	.
CO[C@H]1CN(C)C(=O)c2ccc(NC(=O)c3ccc(F)cc3)cc2OC[C@@H](C)N(C(=O)CN(C)C)C[C@H]1C	.	.	41.9	.	.	.	.
CO[C@H]1CN(C)C(=O)c2cc(NC(=O)c3cnccn3)ccc2OC[C@@H](C)N(C)C[C@@H]1C	4.7	.	30.1	.	.	.	.
C[C@H](CO)N1C[C@H](C)[C@H](CN(C)C(=O)NC2CCCCC2)OCCCC[C@H](C)Oc2ccc(NC(=O)Cc3ccccc3)cc2C1=O	-67.9	-5.1	72.3	.	.	.	.
COc1ccccc1C#Cc1ccc([C@@H]2[C@@H](CO)N3CCCCN(C(=O)C4CC4)C[C@H]23)cc1	10.6	-9.8	86.8	.	.	.	.
C[C@@H]1CN([C@@H](C)CO)C(=O)c2cc(C#CC(C)(C)O)cnc2O[C@@H]1CN(C)Cc1cccc(F)c1	28.3	0.6	.	.	.	.	.
C[C@H]1CCCCO[C@@H](CN(C)CC2CCCCC2)[C@@H](C)CN([C@@H](C)CO)C(=O)c2cc(NC(=O)Nc3ccc4c(c3)OCO4)ccc2O1	-81.2*	-5.7	98.5*	?	109.5*	41.1*	106.5*
COc1ccc(S(=O)(=O)N(C)C[C@@H]2Oc3cc(C#CC4CC4)ccc3S(=O)(=O)N([C@@H](C)CO)C[C@H]2C)cc1	-76.0	8.6	112.0*	102.2*	77.5	53.2*	40.2*
COc1cccc(C(=O)Nc2ccc3c(c2)C(=O)N(C)C[C@H](OC)[C@H](C)CN(CCc2ccccc2)[C@@H](C)CO3)c1	-58.3	.	?	.	.	.	.
CCCNC(=O)N1[C@H](C#N)[C@@H](c2ccc(C3=CCCCC3)cc2)[C@@H]1CO	-46.8	-37.4	103.1*	105.2*	72.1	15.6	-41.1
C[C@@H]1CN([C@@H](C)CO)C(=O)c2cc(NC(=O)C3CCCCC3)ccc2O[C@@H](C)CCCCO[C@H]1CN(C)CC1CCCCC1	-50.9	1.2	76.1	.	.	.	.
Cn1cnc(S(=O)(=O)N2CC[C@@H]3[C@@H](CO)Nc4ccc(-c5ccc(F)cc5)cc4[C@@H]32)c1	-68.8	-7.0	?	105.2*	75.0	-26.4	-6.8
SMILES	Pf Dd2 inh	C diff HTS	T cruzi growth-1	T cruzi growth-2	T cruzi growth-3	NIH3T3 tox	3T3 cytotox 2
c1cncc(CN2C[C@@H]3N[C@H](C2)C3c2ccc(-c3cccnc3)cc2)c1 (stereo partly specified)	-69.2	-8.2	.	.	.	.	.
O=C(C[C@@H]1C=C[C@H](NC(=O)Nc2ccc(C(F)(F)F)cc2)[C@@H](CO)O1)NCc1cccc(F)c1	-10.4	.	-10.4	.	.	.	.
C[C@@H]1CN([C@@H](C)CO)C(=O)Cc2cc(NC(=O)Nc3cccc4ccccc34)ccc2O[C@H]1CN(C)Cc1ccc(-c2ccccc2)cc1	-43.1	4.8	107.4*	102.4*	106.1*	11.0	6.4
C[C@@H]1CCCCO[C@@H](CN(C)C(=O)Cc2ccccc2)[C@H](C)CN([C@H](C)CO)C(=O)c2cc(NS(=O)(=O)c3ccccc3)ccc2O1	-53.3	.	.	.	.	.	.
C[C@@H]1CN([C@H](C)CO)C(=O)c2cc(/C=C/c3ccccc3)cnc2O[C@@H]1CN(C)S(=O)(=O)c1ccc(F)cc1	-34.5	2.5	80.0*	104.6*	40.7	17.2	50.7*
CC(C)CC#Cc1ccc2c(c1)O[C@H](CN(C)C(=O)c1cccc(F)c1)[C@@H](C)CN([C@@H](C)CO)S2(=O)=O	-40.5	4.1	126.2*	98.7*	101.5*	24.8	105.6*
C[C@H](CO)N1C[C@H](C)[C@H](CN(C)C(=O)Nc2ccc(C(F)(F)F)cc2)Oc2ccc(NC(=O)C3CCCCC3)cc2C1=O	-68.6	2.4	?	100.4*	32.8	43.8*	51.5*
COc1cccc(S(=O)(=O)N2C[C@H](O)COC[C@@H]3O[C@@H](CC(=O)Nc4ccccc4)CC[C@H]32)c1	-4.2	-4.4	-33.1	.	.	.	.
C[C@H]1CCCCO[C@H](CN(C)Cc2ccncc2)[C@@H](C)CN([C@@H](C)CO)C(=O)c2cc(NC(=O)Cc3ccccc3)ccc2O1	-3.3	-2.9	80.6	.	.	.	.

Screening results as filed in PubChem BioAssay.
